We go through 38 compounds from PubChem BioAssay (NCI).

This is part of a sample that, as a whole, favours compounds with a hit. Of some 83,000 tested, about 20% had one in any assay.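 Negative percent growth values reflect cell death: -40 means 40% of the cells present at the start died, and -100 means all died.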 Values without a mark were called inactive. Active and inactive are the calls of the source. The calls were made as follows: active = growth percent below 10; inactive = the rest.

In this experiment the test system is CAKI-1 renal. The experiment is described as follows: NCI-60 one-dose screen, 48 h (100 = growth as untreated, 0 = no growth, -100 = all killed). As to conditions: 10 µM unless noted.
Regarding `CCN(CC)CCCCCCNc1cc(OC)cc2cccnc12`, the growth was 90.4%.

On to `COc1ccccc1Nc1cc(O)c2c(=O)cc(-c3ccccc3)oc2c1`, for which the growth is 41.3%.

On to `COc1ccc(C(O)c2cc3c(N)c(C(=O)Nc4ccc(Cl)cc4)sc3nc2C)cc1` (stereo not drawn), for which the growth is 25.2%.

For the compound `COc1cc(NCC(O)CN(CC(C)C)CC(C)C)c2nc(C)ccc2c1` (stereo not drawn), the growth is 74.1%.

`CCCCCCCCCCN=C(N)N=C(N)N`: the growth is 43.4%.

As for `COc1ccc(C(O)c2cc3c(N)c(C(=O)Nc4cccc(Br)c4C)sc3nc2C)cc1` (stereo not drawn), the growth is 41.1%.

`CCCCCCCCCCCCCCCCCCOc1ccccc1N`: the growth is 67.8%.

With `CC(=O)O[C@H]1CC[C@@]2(C)[C@@H](CC[C@@H]3[C@@H]2CC[C@@]2(C)[C@H]3CC[C@]2(O)C(C)=O)C1`, the growth is 99.3%.

`CCC1(CC)NC(=O)c2c(c3ccc(Cl)c(Cl)c3n2C)C1C#N` (stereo not drawn): the growth is 66.6%.

Turning to `COc1ccc(C2CC(c3cccc(Nc4ccncc4)c3)=NN2c2cc(Cl)cc(Cl)c2)cc1` (stereo not drawn), the growth is 33.3%.

For `CC(=O)Nc1ccc(S(=O)(=O)NC2CCCCC2)cc1`, the growth is 98.5%.

Regarding `Clc1ccc(N2N=C(c3cccc(Nc4ccncc4)c3)CC2c2ccccc2)cc1` (stereo not drawn), the growth is 76.2%.

Take `CN1C2CCC1CN(c1cnc(C(=O)Nc3cc(F)cc4cccnc34)cn1)C2`: the growth is 46.6%.

Consider `C=Cc1cc[n+](CCCCCCCCCCCC)cc1`, for which the growth was 103%.

On to `CCCCCCCCCCCCCCCC(=O)OC[C@@]1(O)C[C@@]23CC[C@@H]4C(C)(C)[C@H](O)CC[C@@]4(C)[C@@H]2CC[C@H]1C3`, for which the growth is 94.2%.

`O=C(CN1CCOCC1)Nc1ccc2ncnc(Nc3ccc(OCc4cccc(F)c4)c(Cl)c3)c2c1`: the growth is 45.8%.

With `Clc1cc(Cl)cc(N2N=C(c3cccc(Nc4ccncc4)c3)CC2c2ccccc2)c1` (stereo not drawn), the growth was 27%.

On to `C[C@]12CCc3nc(Nc4cccc(O)c4)sc3C1=CC[C@@H]1[C@@H]2CC[C@]2(C)/C(=N\NC(N)=S)CC[C@@H]12`, for which the growth was 36.4%.

Turning to `Cc1c2c(cc[n+]1Cc1ccccc1)c1ccc(OCc3ccccc3)cc1n2Cc1ccccc1`, the growth was -5.76% (active).

Consider `O=C(O)CNC(=O)CN1C(=O)c2ccccc2C1=O`, for which the growth was 95.9%.

Turning to `O=C(Nc1nc2ccc(C(=O)N3CCN(c4ccc(Cl)c(Cl)c4)CC3)cc2s1)c1ccc(NCCc2ccccc2)c([N+](=O)[O-])c1`, the growth is 87%.

Take `COc1ccccc1-c1c(-c2ccc(Cl)cc2)c2cc3c(cc2[nH]c1=O)OCCO3`: the growth was 54.9%.

As to `O=S(=O)(NCCNc1nccc(-c2c(-c3ccc(F)c(O)c3)nc3occn23)n1)c1ccccc1`, the growth is 44.1%.

On to `Clc1cc(Cl)cc(N2N=C(c3cccc(Nc4ccncc4)c3)CC2c2ccc(Br)cc2)c1` (stereo not drawn), for which the growth is 48.2%.

For `Cn1c(COC(=O)NCCn2ccnc2)nc2c(N3CCOCC3)nc(-c3ccccc3)nc21`, the growth is -94.2% (active).

For `Cc1c2c(cc[n+]1Cc1ccc(F)cc1)c1ccc(OCc3cccc(F)c3)cc1n2Cc1cccc(F)c1`, the growth was 60.2%.

Consider `CCCOc1nc(SCCC)nc2c1cnn2-c1ccccc1`, for which the growth was 105%.

`Cc1ccc(/C=C/C(=O)c2ccc(N)cc2)c(C)c1`: the growth is 84.1%.

As to `Cc1cc(C)c(C=O)c(C)c1`, the growth is 94.1%.

For `COc1ccc(-c2c(-c3ccccc3)noc2N)cc1OC`, the growth was 110%.

Regarding `O=C1c2cccnc2C(=O)c2nc3cc(N4CCN(C5CC5)CC4)ccc3nc21`, the growth was -5.27% (active).

For `c1ccc(N2N=C(c3cccc(Nc4ccncc4)c3)CC2c2ccc3c(c2)OCO3)cc1` (stereo not drawn), the growth was 25.7%.

Turning to `COc1cc(NCC(C)(O)CN(CC(C)C)CC(C)C)c2nc(C)ccc2c1` (stereo not drawn), the growth was 67.7%.

Turning to `C[C@@H]1CN(Cc2ccc(/C=C/c3n[nH]c4ccc5nc(-c6cn[nH]c6C(F)(F)F)c6c(c5c34)CCCC6)cc2)C[C@H](C)O1`, the growth is 1.97% (active).

As for `CC1(C)CCCN1CCCN1c2ccccc2Sc2ccc(Cl)cc21`, the growth was 60%.

Consider `CC1CCN(C(=O)OCc2nc3nc(Cl)nc(N4CCOCC4)c3[nH]2)CC1`, for which the growth was -73.8% (active).

For `CC1(C)CN(c2cnc(C(=O)Nc3cc(F)cc4cccnc34)cn2)CCN1`, the growth is 62.4%.

On to `Cn1c(COC(=O)NCCN2CCOCC2)nc2c(N3CCOCC3)nc(-c3ccccc3)nc21`, for which the growth is -94.8% (active).
